D1 potentiator – human D1 dopamine receptor positive modulation. P21728. HEK293 TREx D1 cells, calcium flux, dopamine EC20 potentiation. potentiation, % at 10 µM. 360,000 tested, 0.036% active. AID 504651; in the data active = potentiation above about 30%; note: 0% is about no effect
D1 antagonist – antagonists of human D1 dopamine receptor. 360,000 tested, 3.2% active. activity change, negative = inhibition, % at 10 µM. AID 504652. HEK293 TREx D1 cells, calcium flux, dopamine EC80; stronger effect = lower value; in the data active = activity change below about -30%; note: % is set by controls: 0 for no effect and ±100 for the full control effect
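Tetracycline-induced HEK293 T-REx cells with force-coupled D1 receptor were loaded with a no-wash calcium dye. Compound was added after a 10 s baseline and read kinetically for 180 s; EC80 dopamine was then added and calcium flux followed another 180 s.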
D1 agonist – human D1 receptor agonism | 360,000 tested, 1% active | P21728 | activation, % at 2 µM | HEK293 T-REx D1 cells, calcium flux, agonist mode | AID 504660; in the data active = activation above about 30%; note: 0% is about no effect
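Inducible HEK293 T-REx D1 cells, force-coupled to calcium signalling, were plated at 4000 cells/well with tetracycline and held overnight at 30 C. After no-wash calcium dye loading, compound-evoked calcium rise over 180 s flagged agonists.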
D3 ag – activates the human D3 dopamine receptor | max activation, % | D3R DiscoveRx beta-arrestin cells, luminescence, 90 min | AID 652048 | P35462 | 410,000 tested, 0.58% active; in the data active = max activation above about 30%; note: 0% is about no effect
Target sequence (P35462 whole entry, looked up): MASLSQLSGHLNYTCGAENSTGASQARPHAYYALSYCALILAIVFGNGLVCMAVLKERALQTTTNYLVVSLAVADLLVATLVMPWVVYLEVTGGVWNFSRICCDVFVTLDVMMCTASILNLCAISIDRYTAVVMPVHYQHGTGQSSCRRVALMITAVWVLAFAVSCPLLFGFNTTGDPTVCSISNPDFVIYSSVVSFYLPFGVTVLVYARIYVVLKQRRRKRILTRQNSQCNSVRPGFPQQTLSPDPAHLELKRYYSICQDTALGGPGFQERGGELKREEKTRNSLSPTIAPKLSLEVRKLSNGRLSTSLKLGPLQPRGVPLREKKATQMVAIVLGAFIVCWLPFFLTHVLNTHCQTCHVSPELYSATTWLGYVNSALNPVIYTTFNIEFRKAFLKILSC
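Agonist mode: compounds and dopamine controls were applied to plated cells for 90 min at 37 degrees C after an overnight attachment at 1500 cells/well. Luminescent read-out followed 30 - 60 minutes at room temperature with DiscoveRx detection reagent.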
D3 antag – antagonists of human D3 dopamine receptor | max response, negative = inhibition, % | AID 652054 | P35462 | 360,000 tested, 2.5% active | D3R cells, DiscoveRx beta-arrestin luminescence, antagonist mode; stronger effect = lower value; in the data active = max response below about -50%; inconclusive = no clear call, values can overlap the other calls; note: % is set by controls: 0 for no effect and ±100 for the full control effect
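Cells expressing the human receptor were seeded at 1500 cells/well, incubated overnight at 37 degrees C in 5% CO2, then exposed to library compounds with dopamine controls for 90 minutes at 37 degrees C before luminescent detection.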
* = called active by the depositor; ? = inconclusive; · = not tested or not shown. A selection: hits, their analogues and other compounds. The true share with any hit is near 6.1%.

SMILES	D1 potentiator	D1 antagonist	D1 agonist	D3 ag	D3 antag
CCC(=O)N1c2ccc(S(=O)(=O)N3CCC(C)CC3)cc2CC1C (centres undefined)	4.7	-21.1	2.8	1.1	·
COc1cc(NC(=O)[C@@H]2CCCN(S(=O)(=O)c3cccc4cccnc34)C2)cc(OC)c1OC	4.3	2.6	2.1	43.1*	106.3
O=C(O)Cc1ccc(NC(=O)c2ccc3c(c2)C(=O)N(Cc2ccco2)C3=O)cc1	-8.3	6.4	1.6	-11.3	-6.6
CN(C)CCNC(=O)c1cccc(-c2cc(NC=O)c3ncc(-c4cccc(C(F)(F)F)c4)n3c2)c1	·	·	·	-23.0	-52.1*
Cc1ccccc1S(=O)(=O)Oc1ccccc1C(=O)Oc1ccccc1	-8.2	-30.8*	8.5	-7.9	27.3
BrC(=C\c1ccccc1)/C=N/N1CCN(c2ccccn2)CC1	-4.5	-31.8*	3.2	-4.2	-13.2
OCC1(CCOc2ccccc2)CCN(Cc2ccc3cccc(F)c3n2)CC1	0.1	14.8	0.3	-14.3	-86.9*
O=C(NCCN1CCN(c2ccccc2F)CC1)c1cccn2c(=O)c3ccccc3nc12	-7.2	15.6	2.1	-17.1	-50.2*
O=C(Oc1ccc(Cl)c2cccnc12)c1ccco1	-7.6	5.4	-0.1	-40.3	-138.1*
OC1(c2ccc3c(c2)OCO3)CCN(Cc2ccc(F)cc2)CC1	-10.2	-15.9	4.8	-14.5	-98.9*
O=C(NCc1ccc(F)cc1)C1CCC(CNS(=O)(=O)c2cccs2)CC1 (centres undefined)	7.0	3.1	6.3	-6.0	-0.7
COc1ccc(-c2oc3ncnc(NCCCN4CCOCC4)c3c2-c2ccc(OC)cc2)cc1	4.7	3.9	3.2	-5.5	-94.2*
COc1ccccc1Cc1noc(COc2cccc(C)c2C)n1	-6.0	-78.0*	13.8	-10.8	9.5
COCC1CCCCN1C(=O)c1cc(COc2ccc3ncccc3c2)on1 (centres undefined)	-1.4	-26.8	11.7	15.0	11.4
Cc1ccc(Nc2n[nH]c(C)c2[N+](=O)[O-])cc1	-5.8	-4.5	0.5	-3.7	?
O=C(Nc1ccccn1)[C@@H]1CCC(=O)N1C(=O)OCc1ccccc1	-0.6	-31.3*	2.5	2.6	-7.9
COc1cc(NS(=O)(=O)c2ccc(C)cc2)c2ncccc2c1	-4.3	-7.6	0.7	-16.3	-55.0*
Cc1ccc(NC(=O)c2cccc(NC(=O)N3CCSc4ncccc43)c2)cc1Cl	-2.1	4.1	1.7	4.4	·
CNC(=O)C1CCC(Cn2c(=O)c3sccc3n(CC(=O)Nc3cc(C)cc(C)c3)c2=O)CC1 (centres undefined)	-4.8	-4.8	0.2	-3.0	·
COc1ccc(OC)c(-c2cc(C(=O)Nc3c(C)nn(Cc4ccccc4)c3C)no2)c1	0.7	-43.6*	4.0	35.5*	22.7
CC(C)C[C@H]1CN=C(Nc2ccccc2)N1CCc1ccc(F)cc1	1.1	-32.2*	234.1*	-13.0	17.0
CCOC(=O)[C@]12CCCC=C1N(CCC1=CCCCC1)C(=O)[C@H](CC(=O)NCc1cccs1)C2	·	·	·	0.8	14.9
Cc1ccc(S(=O)(=O)Nc2cc(Cl)ccc2-n2cncn2)cc1	2.3	-38.4*	1.3	6.2	-3.7
O=C(Nc1nccs1)c1nc[nH]c1C(=O)N1CCN(c2ccccc2)CC1	·	·	·	31.0*	-8.9
COC(=O)c1ccc(-c2noc(CN(C)Cc3ccncc3C)n2)cc1	-3.5	-41.2*	16.9	0.1	38.5
SMILES	D1 potentiator	D1 antagonist	D1 agonist	D3 ag	D3 antag
CCOc1ccc(C2=Nn3c(nnc3-c3ccco3)SC2)cc1	-4.3	-30.7*	1.2	0.8	-23.4
Cc1cc(C(=O)NCCN2CCOCC2)c2ccccc2n1	·	·	·	-2.0	-3.6
CCCCCn1c(=N)c(S(=O)(=O)c2ccccc2)cc2c(=O)n3ccccc3nc21	-0.1	-61.6*	1.2	-5.0	·
COc1ccc(/C=C/C(=O)Nc2cccc(C(C)=O)c2)cc1	-3.7	-40.2*	4.4	3.9	18.7
N#Cc1ccccc1CN1C(=O)NC2(CCCCCC2)C1=O	6.4	8.4	0.1	-0.6	13.0
Cc1ccc(NC(=O)Nc2ccccc2)cc1[N+](=O)[O-]	-10.0	-33.2*	23.7	-3.6	7.3
